# Assay results reported in PubChem BioAssay (Tox21).
# Records with an inconclusive call do not appear. Values without a mark were called inactive. Activity calls are given as the source filed them. Unless noted, calls come from the whole dose curve; as a rule, active = well fitted curve in the direction sought with a large enough effect in the repeat runs; inconclusive = weak or mixed curves; inactive = no such curve, though single readings can be large; an effect the other way counts as inactive or inconclusive.
# Target: Estrogen receptor (Homo sapiens) (UniProt P03372)
# Experiment: qHTS assay to identify small molecule agonists of the estrogen receptor alpha (ER-alpha) signaling pathway (AID 743075; calls by dose curve;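 note: HEK293 GripTite cells with ER-alpha and UAS-driven beta-lactamase reporter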; note: potency is the fitted concentration of half-maximal effect)
# Conditions: HEK293 ER-alpha-UAS-bla, beta-lactamase FRET ratio, 18 h; series mostly up to 70.1 µM; activation: at the top concentration
# % is set by controls: 0 for no effect and ±100 for the full control effect.
# Chain of Estrogen receptor (Homo sapiens) (P03372 whole entry, looked up): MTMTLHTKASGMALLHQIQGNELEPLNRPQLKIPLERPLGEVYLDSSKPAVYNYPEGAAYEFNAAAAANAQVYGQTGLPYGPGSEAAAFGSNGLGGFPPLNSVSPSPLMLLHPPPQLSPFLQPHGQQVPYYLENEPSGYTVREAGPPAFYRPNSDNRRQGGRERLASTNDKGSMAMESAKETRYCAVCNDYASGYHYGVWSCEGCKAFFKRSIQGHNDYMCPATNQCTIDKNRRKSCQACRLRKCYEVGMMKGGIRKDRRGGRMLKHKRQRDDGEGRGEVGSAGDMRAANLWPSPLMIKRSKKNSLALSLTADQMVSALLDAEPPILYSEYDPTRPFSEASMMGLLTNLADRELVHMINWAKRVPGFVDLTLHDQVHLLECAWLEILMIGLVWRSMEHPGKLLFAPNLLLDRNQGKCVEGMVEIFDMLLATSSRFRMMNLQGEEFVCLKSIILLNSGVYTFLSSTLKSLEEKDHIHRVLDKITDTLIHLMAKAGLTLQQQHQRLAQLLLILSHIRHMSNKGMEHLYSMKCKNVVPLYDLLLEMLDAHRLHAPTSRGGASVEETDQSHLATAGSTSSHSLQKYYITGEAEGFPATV
SMILES,activation,Potency
Cc1nc2ccccc2c(=O)o1,-5.41% [at 79.1 µM],
CCN(CCO)c1cccc(C)c1,-2.36%,
FC(F)(F)/C(=N\OCC1OCCO1)c1ccc(Cl)cc1,-1.4%,
C=CCCCCCCCCCCC,-3.33% [at 6.71 µM],
CCCCCCCCCCCCCC(=O)OC,-0.739%,
CNC(=O)C(c1ccccc1)c1ccccc1,1.16%,
Cc1nc(C)nc(N2C[C@@H](C)N(c3ccnc([C@@H](C)O)n3)[C@@H](C)C2)n1,-3.41%,
COc1ccc(/C=N/NC(=O)c2ccncc2)cc1OC,3.15%,
CC(C)COC(=O)/C=C/c1ccccc1,-1.32%,
O=C1OC(=O)c2cc(Oc3ccc4c(c3)C(=O)OC4=O)ccc21,1.85%,
Nc1cc(C(=O)O)ccc1Cl,-1.57%,
CCc1nccnc1C,2.67%,
CCN1CN(CC)CN(CC)C1,-1.61%,
CCS(=O)(=O)CCn1c([N+](=O)[O-])cnc1C,,10.2 µM [activator] (active)
OC[C@@H](O)[C@H](O)[C@@H](O)[C@@H](O)CO,-3.51%,
CCCCCCCCC(=O)OCC,-1.15%,
CC(=O)c1ccc(OCC(=O)N2CCCCC2)cc1,-1.58%,
CCCCCCCCCCCCC,-2.58%,
COc1ccc(NS(=O)(=O)c2ccc(N)cc2)nn1,-1.65% [at 32.9 µM],

# Target: Estrogen receptor (Homo sapiens) (UniProt P03372)
# Experiment: qHTS assay to identify small molecule agonists of the estrogen receptor alpha (ER-alpha) signaling pathway using the BG1 cell line (AID 743079); note: nearly all actives have a fitted effect of over 20% in size; note: potency is the fitted concentration of half-maximal effect
# Conditions: BG1Luc4E2 cells, ERE-luciferase agonist, 22 h; series mostly up to 70.3 µM; activation: at the top concentration
SMILES,activation,Potency
Cc1nc2ccccc2c(=O)o1,10.5% [at 95 µM],
CCN(CCO)c1cccc(C)c1,2.98%,
FC(F)(F)/C(=N\OCC1OCCO1)c1ccc(Cl)cc1,-0.208%,
C=CCCCCCCCCCCC,-5.04% [at 8.47 µM],
CCCCCCCCCCCCCC(=O)OC,2.44%,
CNC(=O)C(c1ccccc1)c1ccccc1,-6.5%,
Cc1nc(C)nc(N2C[C@@H](C)N(c3ccnc([C@@H](C)O)n3)[C@@H](C)C2)n1,-9.56%,
COc1ccc(/C=N/NC(=O)c2ccncc2)cc1OC,0.514%,
CC(C)COC(=O)/C=C/c1ccccc1,3.04%,
O=C1OC(=O)c2cc(Oc3ccc4c(c3)C(=O)OC4=O)ccc21,4.15%,
Nc1cc(C(=O)O)ccc1Cl,-2.46%,
CCc1nccnc1C,-5.75%,
CCN1CN(CC)CN(CC)C1,0.349%,
CCS(=O)(=O)CCn1c([N+](=O)[O-])cnc1C,,2.27 µM (active)
OC[C@@H](O)[C@H](O)[C@@H](O)[C@@H](O)CO,-2.51%,
CCCCCCCCC(=O)OCC,1.66%,
CC(=O)c1ccc(OCC(=O)N2CCCCC2)cc1,,18.8 µM (active)
CCCCCCCCCCCCC,6.31%,
COc1ccc(NS(=O)(=O)c2ccc(N)cc2)nn1,0.656% [at 32.5 µM],

# Test system: not listed separately
# Experiment: qHTS assay to identify small molecule antagonists of the estrogen receptor alpha (ER-alpha) signaling pathway using the BG1 cell line (AID 743080; calls by dose curve;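 note: BG1 cells stimulated with 17beta-estradiol alongside compound; nearly all actives have a fitted effect of over 25% in size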)
# Conditions: BG1Luc4E2 ERE-luciferase antagonist mode, luminescence; series mostly up to 70.3 µM; activity change, negative = inhibition: at the top concentration
# Outline: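 Quantitative HTS on the Tox21 10K library: BG1 cells with endogenous ER-alpha and ERE-luciferase reporter, 17beta-estradiol stimulation, 21.5 h compound exposure, luminescence endpoint with parallel fluorescence cytotoxicity counter-read.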
row,SMILES,"activity change, negative = inhibition"
1,CCN(CCO)c1cccc(C)c1,0.0543%
2,FC(F)(F)/C(=N\OCC1OCCO1)c1ccc(Cl)cc1,1.85%
3,C=CCCCCCCCCCCC,-1.81% [at 8.47 µM]
4,CCCCCCCCCCCCCC(=O)OC,-0.614%
5,Cc1nc(C)nc(N2C[C@@H](C)N(c3ccnc([C@@H](C)O)n3)[C@@H](C)C2)n1,-21.1%
6,COc1ccc(/C=N/NC(=O)c2ccncc2)cc1OC,-8.13%
7,CC(C)COC(=O)/C=C/c1ccccc1,-0.476%
8,O=C1OC(=O)c2cc(Oc3ccc4c(c3)C(=O)OC4=O)ccc21,11%
9,CCN1CN(CC)CN(CC)C1,-6.65%
10,OC[C@@H](O)[C@H](O)[C@@H](O)[C@@H](O)CO,5.88%
11,CCCCCCCCCCCCC,-0.754%
12,COc1ccc(NS(=O)(=O)c2ccc(N)cc2)nn1,11.1% [at 32.5 µM]

# Test system: not listed separately
# Experiment: qHTS assay to identify small molecule antagonists of the estrogen receptor alpha (ER-alpha) signaling pathway using the BG1 cell line - cell viability counter screen (AID 743081);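 note: compound given together with 17beta-estradiol as the ER stimulus; nearly all actives have a fitted effect of over 45% in size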
# Conditions: BG1Luc4E2 viability, CellTiter-Fluor, 22 h; series mostly up to 70.3 µM; activity change, negative = cytotoxicity: at the top concentration
row,SMILES,"activity change, negative = cytotoxicity"
1,CCCCC/C=C/CC(=O)OC,7.62%
2,Cc1nc2ccccc2c(=O)o1,3.05% [at 95 µM]
3,CCN(CCO)c1cccc(C)c1,21.4%
4,FC(F)(F)/C(=N\OCC1OCCO1)c1ccc(Cl)cc1,4.25%
5,C=CCCCCCCCCCCC,2.93% [at 8.47 µM]
6,CCCCCCCCCCCCCC(=O)OC,0.15%
7,NC(Cc1c[nH]c2ccccc12)C(=O)O (centres undefined),0.261%
8,CNC(=O)C(c1ccccc1)c1ccccc1,2.89%
9,Cc1nc(C)nc(N2C[C@@H](C)N(c3ccnc([C@@H](C)O)n3)[C@@H](C)C2)n1,-1.4%
10,NS(=O)(=O)c1cc2c(cc1Cl)NC(C(Cl)Cl)NS2(=O)=O (centres undefined),30% [at 32.5 µM]
11,O=C(O)c1ccccc1C(=O)Nc1ccc(S(=O)(=O)Nc2nccs2)cc1,4.59%
12,C[C@H](CCC(=O)NCC(=O)O)[C@H]1CC[C@H]2[C@@H]3[C@H](O)C[C@@H]4C[C@H](O)CC[C@]4(C)[C@H]3C[C@H](O)[C@]12C,-4.18%
13,COc1ccc(/C=N/NC(=O)c2ccncc2)cc1OC,5.06%
14,C=CCOc1cc(Cl)ccc1C(=O)NCCN(CC)CC,-10.1%
15,CCCCCCCC[Si](OCC)(OCC)OCC,5.89%
16,O=C(CN1CCN(Cc2ccc3c(c2)OCO3)CC1)N1c2ccccc2Sc2ccccc21,-27.1%
17,O=C1c2ccccc2-c2ccccc21,10.7% [at 95 µM]

row,SMILES,"activity change, negative = cytotoxicity"
1,CC(C)COC(=O)/C=C/c1ccccc1,6.92%
2,CN(C1CCCCC1)S(=O)(=O)c1ccccc1N,-10%
3,O=C1OC(=O)c2cc(Oc3ccc4c(c3)C(=O)OC4=O)ccc21,9.49%
4,Nc1cc(C(=O)O)ccc1Cl,1.25%
5,CCc1nccnc1C,18.9%
6,CC(=O)OCCCc1ccccc1,8.47%
7,CC(C)COC(=O)CCCCC(=O)OCC(C)C,0%
8,CCN1CN(CC)CN(CC)C1,-3.13%
9,CCS(=O)(=O)CCn1c([N+](=O)[O-])cnc1C,-4.66% [at 32.5 µM]
10,CC(C)=CC(C)(C)C,2.55%
11,OC[C@@H](O)[C@H](O)[C@@H](O)[C@@H](O)CO,-7.68%
12,CCC(=O)OCCC(C)CCC=C(C)C (centres undefined),7.89%
13,CCCCCCCCC(=O)OCC,3.99%
14,FC(F)(F)c1ccc(Cl)cc1Cl,2.21%
15,O=c1cc(O)c(Cl)c[nH]1,-2.92%
16,CCCCCCCCCCCCC,-5.12%
17,COc1ccc(NS(=O)(=O)c2ccc(N)cc2)nn1,3.23% [at 32.5 µM]
